High-throughput results as filed in PubChem.
AmpC inh no detg: blocks E. coli AmpC beta-lactamase in detergent-free assay; P00811; AmpC nitrocefin hydrolysis, absorbance 480 nm, 0.0001% Triton; Potency, µM (doses to about 57.1 µM), for the others: at the highest dose activity change, negative = inhibition, most hits filed as inhibitors; 0.52% of 330,000 active;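 further: plate controls were no compound for no effect and no enzyme for full effect; nearly all actives have a fitted effect of over 20% in size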
Target sequence (P00811 whole entry, looked up): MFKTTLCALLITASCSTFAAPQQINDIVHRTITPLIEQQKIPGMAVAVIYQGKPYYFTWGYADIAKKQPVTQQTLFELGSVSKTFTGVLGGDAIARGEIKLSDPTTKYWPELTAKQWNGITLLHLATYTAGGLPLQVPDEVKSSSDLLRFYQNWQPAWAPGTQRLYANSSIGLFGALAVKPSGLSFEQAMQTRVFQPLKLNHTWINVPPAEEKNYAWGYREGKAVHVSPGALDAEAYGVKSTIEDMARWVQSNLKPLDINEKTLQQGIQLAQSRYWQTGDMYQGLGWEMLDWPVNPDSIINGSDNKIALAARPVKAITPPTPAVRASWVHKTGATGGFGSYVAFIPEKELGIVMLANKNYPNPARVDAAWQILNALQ
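20 mM phosphate pH 7.0 + 0.01% (detergent screen) or 0.0001% Triton X-100; 5.3 nM AmpC reagent; cpd preinc 15 min RT; nitrocefin (800 uM stock) to start; A480 q20 s × 4 min; Activity was normalised to no-enzyme and no-compound control wells.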
Sm TGR block: S. mansoni TGR enzyme inhibition | 3% of 360,000 active | Potency, µM (highest dose often 114 µM), inactives show top-dose activity change, negative = inhibition, actives largely listed as inhibitors | purified TGR, DTNB reduction, TNB absorbance 405 nm; further: nearly all actives have a fitted effect of over 60% in size
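Kinetic colorimetric format: TGR-catalysed, NADPH-driven DTNB reduction monitored via TNB absorbance. Enzyme dispensed at 20 nM; compound exposure 15 min at room temperature before reaction start.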
AmpC detergent: inhibitors of E. coli AmpC beta-lactamase with detergent; P00811; AmpC hydrolysis of nitrocefin, absorbance 480 nm, 0.01% Triton; Potency, µM (titrated, usually from 114 µM), inactives show top-dose activity change, negative = inhibition, most hits filed as inhibitors; 0.041% of 370,000 active; AID 485294;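 further: 0% = no-compound wells and -100% = no-enzyme wells; nearly all actives have a fitted effect of over 25% in size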
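20 mM phosphate pH 7.0 + 0.01% (detergent screen) or 0.0001% Triton X-100; 5.3 nM AmpC reagent; cpd preinc 15 min RT; nitrocefin (800 uM stock) to start; A480 q20 s × 4 min; Activity was normalised to no-enzyme and no-compound control wells.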
Active calls of the source: *; ? = inconclusive; . = not tested or not shown; ! = a repeat was not active; [ ] = remark or other dose. Compounds with a hit are over-represented: about 3.3% of the library has one in this group of screens. The call rests on the fitted dose curve; in most records, active means well fitted curve in the direction sought with a large enough effect; inconclusive means small, poorly fitted or top-dose-only effect, or another doubt; inactive means no such curve, though single readings can be large; an effect the other way counts as inactive or inconclusive. Unless noted, on the % scale 0 is the no-effect control and ±100 the full control effect; potency means the concentration at half of the fitted maximal effect.

SMILES | AmpC inh no detg | Sm TGR block | AmpC detergent
CCCn1c(SCC(=O)NC(=O)NCc2ccccc2)n[nH]c1=O | -25% | . | .
COc1ccccc1N1CCN(Cc2cc(COC(C)C)c3cccnc3c2O)CC1 | . | ? | 17%
Oc1c(C(Nc2nccs2)c2ccc(C(F)(F)F)cc2)ccc2cccnc12 (configuration not stated) | -56% | -13% | -5%
CCOc1cc(CNc2ccc(O)cc2)cc(Br)c1OCc1ccccc1 | . | -1% | 15%
CC(=O)c1ccc(NC(=O)CN2CCN(c3ccccc3)CC2)cc1 | -8% | -14% | ?
CC(C)(C)c1cc(C(=O)CCN2CCOCC2)cc(C(C)(C)C)c1O | 111% | 3.5µM* | -7%
CCc1ccccc1N(C)S(=O)(=O)c1ccc2c(c1)C(C)(C)C(=O)N2C | . | 25% | 4%
O=C1OC(c2ccc(F)cc2)=C/C1=C\c1ccc([N+](=O)[O-])o1 | -46% | 4µM* | 2%
CCOC(=O)c1c(C)oc2c1c1c(c3ccccc32)OCN(CCCC(=O)O)C1 | -3% | -2% | -2%
CN1CCN(S(=O)(=O)c2ccc(Sc3nnnn3-c3ccccc3)c([N+](=O)[O-])c2)CC1 | 9% | 7.1µM* | ?
Cc1ccnc(NC(=O)CCc2c[nH]c3ccccc23)c1 | -32% | 79% | ?
C(=C\c1ccccc1)/CSc1nnc(-c2ccccn2)n1Cc1ccco1 | 13% | 35µM* | -6%
Cc1cccc(NC(=O)CCn2cnnn2)c1 | -12% | 89µM*! | -7%
CCn1c(CCCNC(=O)c2ccc(F)cc2)nc2ccccc21 | 35µM* | 0% | ?
O=C(C1=NN[C@@H]2C(=O)N(c3cccc(C(F)(F)F)c3)C(=O)[C@H]12)C(c1ccccc1)c1ccccc1 | -40% | 2% | -4%
CCOc1cc(C(=O)Nc2cc3c(cc2N2CCCC2)n(C)c(=O)n3C)cc(OCC)c1OCC | 48% | -29% | -6%
O=C(CCl)N1N=C(c2ccco2)CC1c1ccco1 (configuration not stated) | -21% | 6.3µM* | -2%
Cc1cccc(NC(=O)c2sc3nc(-c4ccccc4)cn3c2C)c1C | . | -7% | 1%
CCN=C1S/C(=C\c2cn(CC)c3ccccc23)C(=O)N1CC | 37% | -14% | ?
CC1=Nc2ccccc2N=C(NC(=O)c2ccccc2)C1c1ccc(Cl)cc1 (configuration not stated) | -19% | -3% | 12%
CCN1CCN(C(=O)C2CCC(=O)N(Cc3cccc(C(F)(F)F)c3)C2)CC1 (configuration not stated) | 24% | -9% | -6%
CC1=C(C(=O)Nc2ccccc2)C(c2cccc(O)c2)n2nc(-c3ccccc3Cl)nc2N1 (configuration not stated) | . | 0% | -6%
COc1cccc(C(=O)CN2CCN(S(=O)(=O)c3ccc(Br)cc3)CC2)c1 | -20% | 14µM* | ?
CCOc1ccc(NC(=O)CC2C(=O)N(c3ccc(Cl)cc3)C(=O)N2Cc2cccs2)cc1 (configuration not stated) | . | 9% | 1%
CCOc1c(O)ccc(/C=C2\SC(=S)NC2=O)c1[N+](=O)[O-] | -30% | . | 3%
SMILES | AmpC inh no detg | Sm TGR block | AmpC detergent
Clc1cccc(-n2ncc3c(NC4CCCCC4)ncnc32)c1 | . | 3% | 11%
C[C@@H]1Cc2c(O)c(O)cc(O)c2C(=O)O1 | -3% | ? | -5%
CC(C)CC(=O)OCc1cc(=O)n2nc(C3CCCCC3)sc2n1 | . | -8% | -6%
Cc1cc(C)c2nc(NNC(=O)c3ccc(S(=O)(=O)N4CCc5ccccc5C4)cc3)sc2c1 | -36% | 4% | 4%
O=C(C1CCN(C2CC(=O)N(c3cccc(Cl)c3)C2=O)CC1)N1CCCCCC1 (configuration not stated) | 78% | 14µM* | -16%
CNc1ccccc(C(=O)/C=C/c2ccccc2OC)c1=O | -44% | 2.8µM* | -12%
CCOC(=O)c1c(/C=N/Nc2ccccc2)c2sc(C)cc2n1C | -28% | 22µM* | -3%
CC(=O)N1CCN=C1SCc1ccccc1F | 3.5µM* | -9% | -7%
CCOC(=O)/C=C/C(=O)Nc1nccs1 | 1% | 40µM* | -7%
COc1ccc(S(=O)(=O)/N=C2\C=C(Nc3ccc(O)cc3)C(=O)c3ccccc32)cc1 | -35% | -3% | ?
COc1ccc(S(=O)(=O)n2nc(OC(=O)c3ccco3)cc2N)cc1 | -22% | 22µM* | 0%
COc1ccc(NC(=O)CS(=O)(=O)c2cn(CC(=O)N3CCOCC3)c3ccccc23)cc1OC | 27% | -10% | 1%
Clc1ccc(-n2nnc(-c3cccnc3Cl)n2)cn1 | -18% | ? | 7%
Cc1ccccc1CS(=O)(=O)Cc1ccc(C(=O)NCCc2ccccc2)o1 | 14% | ? | -1%
Cc1cc(C)c(NC(=O)Cn2c(=O)n(CCCCC(=O)NCc3ccccc3Cl)c(=O)c3ccccc32)c(C)c1 | . | 1% | 24%
CCOc1ccccc1NS(=O)(=O)c1cnc(N)nc1 | . | -10% | 0%
O=C(O)C1Nc2c(cccc2C(F)(F)F)C2C=CCC12 (configuration not stated) | -39% | 1.4µM* | -6%
CCOc1cc(C(=O)NCCc2csc(-c3ccc(C)cc3)n2)cc(OCC)c1OCC | . | -6% | -6%
O=[N+]([O-])c1ccc(O)c(C=Nc2ccc3c(c2)OCCO3)c1 | -5% | -19% | -9%
O=C(COC(=O)CCC(=O)c1ccc(F)cc1)NCc1ccc(Cl)cc1 | 22% | . | .
COCCCNC(=O)c1c(NC(=O)Cc2coc3cc(C)ccc23)sc2c1CCCC2 | . | 6% | 14%
CC1CN(C(NC(=O)C(C)(C)C)C(Cl)(Cl)Cl)CC(C)O1 (configuration not stated) | 0% | 35µM* | -3%
COCCn1nnnc1C(c1cc2cccc(C)c2[nH]c1=O)N1CCN(c2ccccc2F)CC1 (configuration not stated) | 74% | 14µM* | 9%
Cc1nnc(Sc2cc(NCCO)c([N+](=O)[O-])c3nonc23)s1 | -57% | ? | ?
Cc1cccc(NC(=O)c2cc3c(n(-c4ccccc4)c2=O)CCCC3=O)n1 | -21% | 32µM* | -10%
Cc1ccc(C)c(CN2C(=O)c3ccccc3S(=O)c3ccc(C(=O)N4CCCCC4)cc32)c1 (configuration not stated) | . | 3% | 20%
Cc1ccc(NC(=O)C2COc3ccccc3O2)cc1 (configuration not stated) | -15% | 2% | -6%
COc1ccc(-c2nnc(SCC(=O)Nc3ccc(C(C)=O)cc3)nc2-c2ccc(OC)cc2)cc1 | . | -3% | 8%
